Screens deposited in PubChem BioAssay by several laboratories.
A selection: hits, their analogues and other compounds. The true share with any hit is near 2.2%.
SKN-1 inh = C. elegans SKN-1 inhibition; C. elegans VP596 Pgst-4::GFP/RFP ratio, acrylamide-induced, 24 h; inhibition, % at 21.8 µM; actives 0.49% (n = 360,000);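 active = interference check ratio from 0.5 to 1.5 plus GFP to RFP signal ratio inhibition reaching or exceeding a fixed threshold, cut at about 30% in these data, passing the limit was not always enough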
Efflux pump inh = antifungal efflux pump inhibition, Nile Red retention. inhibition, % at 10 µM. actives 0.44% (n = 330,000). S. cerevisiae Candida pump triplex;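 active = plate passing quality check with inhibition over a set limit, or well fluorescence over plate mean plus 4 SD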;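 also: Nile Red retained in pooled yeast measured as flow cytometry median fluorescence; 0% = buffer negative control and 100% = Enniatin B positive control; higher means more Nile Red kept so more efflux inhibition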
sPLA2-III inh = Blocks human group III sPLA2 activity. Q9NZ20. QFRET BODIPY PC-A2 liposome hydrolysis, fluorescence. inhibition, % at 12.2 µM. actives 0.56% (n = 370,000). AID 743126;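 active = inhibition above mean plus 3 SD of compounds lying within the high and low control bounds, cut at about 19% in these data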;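 also: 0% = median of test compound wells and 100% = no enzyme DMSO wells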
Target sequence (Q9NZ20 whole entry, looked up): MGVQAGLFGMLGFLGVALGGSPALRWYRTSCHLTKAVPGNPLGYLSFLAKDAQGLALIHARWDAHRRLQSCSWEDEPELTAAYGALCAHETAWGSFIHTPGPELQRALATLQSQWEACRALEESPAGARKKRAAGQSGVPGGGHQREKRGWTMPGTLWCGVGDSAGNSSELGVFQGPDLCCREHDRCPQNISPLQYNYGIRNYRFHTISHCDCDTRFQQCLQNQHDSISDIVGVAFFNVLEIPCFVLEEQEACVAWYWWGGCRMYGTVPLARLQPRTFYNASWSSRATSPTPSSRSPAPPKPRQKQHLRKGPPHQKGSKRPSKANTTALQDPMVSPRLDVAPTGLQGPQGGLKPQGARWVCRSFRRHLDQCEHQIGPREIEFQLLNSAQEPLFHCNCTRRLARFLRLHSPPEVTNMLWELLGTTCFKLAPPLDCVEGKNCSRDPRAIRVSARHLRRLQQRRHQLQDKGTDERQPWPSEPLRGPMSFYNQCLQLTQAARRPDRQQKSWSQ
Mot1-301 SUMO = inhibitors of SUMOylation pathway: yeast Mot1-301 growth rescue. S. cerevisiae Mot1-301 growth rescue, ATP luminescence, 38.5C; percent above DMSO median, 100 means doubled. growth rescue, % at 18.8 µM. actives 1% (n = 320,000). AID 2716;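 active = every valid replicate shows activation above 250% relative to neutral control wells; inactive = the rest, any valid replicate at or below 250%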;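 also: OY570 slx delta 5 strain wells were the positive control but not used for scaling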
Cmpd fluor yeast = compound fluorescence in yeast efflux pump counter-screen; AID 588517; actives 4% (n = 1,700); fluorescence ratio to DMSO, % at 10 µM; S. cerevisiae AD/pABC3, flow cytometry; shares compounds with Efflux pump inh;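 active = fluorescence ratio to DMSO above its plate's cutoff, the plate mean ratio plus 5 SD, cut at about 210% in these data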;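 also: unstained yeast with no Nile Red so the signal is compound autofluorescence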
Mdr1 pump inh = inhibitors of Candida albicans Mdr1 efflux pump; shares compounds with Efflux pump inh; S. cerevisiae AD/CaMDR1, Nile Red efflux, flow cytometry; inhibition, % at 10 µM; actives 1% (n = 1,700); AID 588518; in the data active = inhibition above about 26%;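 also: 0% = DMSO vehicle and 100% = reference inhibitor; higher means more Nile Red retained so more efflux inhibition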
Cdr2 pump inh = blocks the Candida albicans Cdr2 efflux pump in yeast. shares compounds with Efflux pump inh. S. cerevisiae AD/CaCDR2, Nile Red retention, flow cytometry. Nile Red retention ratio vs DMSO, % at 10 µM. actives 4% (n = 1,700). AID 588520; in the data active = Nile Red retention ratio vs DMSO above about 190%;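 also: higher ratio means more blocking of Cdr2 efflux of the dye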
Cdr1 pump inh = blocks the Candida albicans Cdr1 efflux pump in yeast; AID 588522; S. cerevisiae AD/CaCDR1, Nile Red efflux, flow cytometry; actives 1% (n = 1,700); shares compounds with Efflux pump inh; inhibition, % at 10 µM;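 active = inhibition above the screen-wide mean plus twice its standard deviation, cut at about 32% in these data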
An asterisk follows results filed as active; nt = no result shown.

SMILES	SKN-1 inh	Efflux pump inh	sPLA2-III inh	Mot1-301 SUMO	Cmpd fluor yeast	Mdr1 pump inh	Cdr2 pump inh	Cdr1 pump inh
Cc1ccc(N2CCN(c3ccc(C)cc3)C2c2cccnc2)cc1	-0.5	-0.1	11.4	5.1	nt	nt	nt	nt
CCn1ccc(C(=O)Nc2sc3c(c2C(=O)OC)CCC3)n1	6.9	0.6*	7.9	0.5	92.9	0.0	95.4	-0.1
Cc1cc(S(=O)(=O)N2CCCCC2CCNC(=O)C(=O)NCCN2CCOCC2)ccc1F (configuration not stated)	-4.1	nt	-2.2	nt	nt	nt	nt	nt
C=CCn1c(C)c(/C=C/c2cc[n+](C)cc2)c2ccccc21	-5.0	1.4*	-23.1	7.6	683.6*	2.6	133.2	2.4
COc1cc([N+](=O)[O-])cc(/C=N/NC(=O)CSc2nnc(-c3ccccc3)n2C)c1O	nt	-0.2	nt	76.9	nt	nt	nt	nt
Cc1cccc(C)c1OCc1cc(C(=O)N2CCNC(=O)C2)no1	-2.0	-0.1	-1.2	5.9	96.2	0.0	107.2	-0.1
COc1ccccc1/C=C/C1=NC(=C\C=C/c2ccccc2)/C(=O)O1	-1.3	5.2*	-52.5	3.1	112.7	0.1	110.1	0.4
COC(=O)c1c(NC(=O)c2nn(C)cc2Cl)sc2c1CCCC2	2.4	0.3	-1.9	96.8	nt	nt	nt	nt
CC(C)c1ccc(/C=c2\sc3nc(-c4ccncc4)nn3c2=O)cc1	-14.7	-0.1	-11.3	18.1	104.7	0.1	108.1	0.1
CC(C)CC(NC(=O)C(CC(C)C)NC(=O)OC(C)(C)C)C(N)=O (configuration not stated)	-15.1	-0.2	-0.8	6.8	nt	nt	nt	nt
O=C(CN1CCN(S(=O)(=O)c2ccccc2F)CC1)Nc1ccccc1C(=O)c1ccccc1	1.5	0.5*	-12.1	2.4	111.1	0.2	97.7	0.0
CCC1=C(OC(=O)N(CC)CC)N2C(=O)OC(=NCCc3c[nH]c4ccccc34)[C@]2(Cc2ccccc2)[C@H]2C1=CC[C@H]1C(=O)N(CC)C(=O)[C@H]12	11.9	39.3*	-61.3	-7.1	106.2	0.2	91.4	-0.1
COc1ccccc1CNC(=O)CSc1ccc(-c2cccs2)nn1	1.4	0.0	3.2	13.7	nt	nt	nt	nt
CC1(C)CC[C@]2(C(=O)O)CC[C@]3(C)C(=CCC4[C@@]5(C)CC[C@H](O)C(C)(C)C5CC[C@]43C)C2C1 (some centres not stated)	10.2	1.4*	2.4	-19.2	81.2	0.1	97.5	-0.4
CCOC(=O)c1c(C)[nH]c(C)c1S(=O)(=O)N1CCN(c2ccc([N+](=O)[O-])cc2)CC1	5.0	-0.1	-2.9	-6.0	nt	nt	nt	nt
O=C(COC(=O)c1cccc(Cl)c1)NCCN1C(=O)CSC1=O	9.3	0.0	-35.5	215.5	95.5	-0.3	89.9	-0.1
COc1ccc(CCC(=O)Nc2cc3c4c(c2)CCC(=O)N4CCC3)cc1	-6.5	0.0	0.3	-12.3	nt	nt	nt	nt
CC(=O)Nc1ccc(NC(=O)Cc2ccc(F)cc2)cc1	nt	1.1*	nt	4.3	111.5	-0.1	105.7	-0.1
COc1cc(/C=C(\C#N)C(=O)c2c[nH]c3ccccc23)cc(OC)c1O	7.6	0.9*	-15.1	-3.9	125.5	0.0	106.0	0.1
COc1ccc(C(=O)/C=C/c2ccc(O)cc2)c(O)c1C/C=C(\C)CCC=C(C)C	-0.4	1.3*	-15.1	nt	108.6	0.2	116.0	0.4
CN(C(=O)c1ccc(NC(=O)c2ccco2)cc1)c1ccccc1	20.0	0.2	4.9	-30.9	103.4	-0.2	93.0	0.2
Cc1sc2ncnc(SCC(=O)NC(C)C(C)C)c2c1C (configuration not stated)	-10.3	0.8*	0.4	-0.1	109.0	-0.1	112.3	0.1
CCOC(=O)c1cccc(NC(=O)c2ccc(NC(=O)c3ccco3)cc2)c1	-2.6	-0.4	-2.6	24.2	87.6	-0.3	95.4	-0.1
COc1cccc(-c2sc3ccccc3c2-c2ccc(OCCN3CCCC3)cc2)c1	0.0	0.5	-1.0	58.9	nt	nt	nt	nt
Cc1nn(-c2ccccc2)c(N)c1N=Nc1ccccc1	11.2	0.1	2.5	76.1	nt	nt	nt	nt
CCn1ncc(Br)c1C(=O)Nc1ccc(-c2ccno2)cc1	20.5	0.6	-7.4	nt	nt	nt	nt	nt
